Our source for the growth values is PubChem BioAssay (NCI).

Test systems include SK-MEL-2 melanoma; EKVX NSCLC; SN12C renal; UO-31 renal; TK-10 renal; ACHN renal; CAKI-1 renal; A498 renal; CCRF-CEM leukemia; MOLT-4 leukemia.
What all share (assay): NCI-60 one-dose screen, 48 h (100 = growth as untreated, 0 = no growth, -100 = all killed)
What all share (settings): 10 µM unless noted

The panel holds about 83,000 compounds, 20% with a hit somewhere; the sample as a whole holds those more often.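 Step 1: grow cells in 96-well plates. Step 2: add test compound at a single concentration. Step 3: incubate 48 h. Step 4: record percent growth.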 Values without a mark were called inactive. Calls of active or inactive are those of the source. Rule for the calls: active = growth percent below 10; inactive = the rest.

`c1ccc(C2=NN[C@H](c3cn(-c4ccccc4)nc3-c3ccccc3)C2)cc1`: the growth with SK-MEL-2 melanoma was 54.8%; with EKVX NSCLC it was 41.4%; with SN12C renal it was 46.6%; in the test with UO-31 renal, 9.32% (active); in the test with TK-10 renal, 17.9%; in the test on ACHN renal it was -4.87% (active). The growth was 4.95% (active) with CAKI-1 renal, 54.5% in the test on A498 renal, 89.3% in the test with CCRF-CEM leukemia and 80.5% in the test with MOLT-4 leukemia.

Consider `COc1ccc2cc(-c3ccc(NC(C)=O)c(=O)o3)ccc2c1`, for which the growth with SK-MEL-2 melanoma is 98.6%; in the test with EKVX NSCLC it was 106%; in the test on SN12C renal it was 102%; in the test on UO-31 renal, 77.6%; with TK-10 renal, 97.4%; in the test on ACHN renal it was 98.7%. For the same compound, the growth is 89.7% in the test with CAKI-1 renal, 85% in the test on A498 renal, 93.1% in the test on CCRF-CEM leukemia and 90.9% in the test with MOLT-4 leukemia.

For `O=C1CNC(c2ccccc2)C(c2ccccc2)N1` (stereo not given), the growth in the test with SK-MEL-2 melanoma is 94.7%; in the test with EKVX NSCLC, 102%; with SN12C renal, 99.8%; with UO-31 renal, 109%; in the test on TK-10 renal it was 103%; with ACHN renal it was 98.5%. Further, the growth is 81.2% in the test on CAKI-1 renal, 74.7% in the test on A498 renal, 69.9% in the test with CCRF-CEM leukemia and 104% in the test with MOLT-4 leukemia.

For `CCOP(=O)(OCC)c1nc(-c2ccccc2)oc1NCc1cccnc1`, the growth in the test on SK-MEL-2 melanoma was 111%; in the test on EKVX NSCLC, 104%; in the test on SN12C renal it was 103%; in the test on UO-31 renal, 89.7%; in the test on TK-10 renal, 101%; in the test with ACHN renal, 103%. The growth with CAKI-1 renal was 97.3%; in the test with A498 renal, 102%; in the test on CCRF-CEM leukemia, 108%; in the test with MOLT-4 leukemia, 101%.

Turning to `CC1=C(Nc2ccc(N3CCN(C)CC3)cc2)C(=O)c2cncnc2C1=O`, the growth in the test with SK-MEL-2 melanoma is 109%; with EKVX NSCLC it was 98.3%; in the test on SN12C renal it was 98.5%; in the test with UO-31 renal, 86.2%; with TK-10 renal, 142%; with ACHN renal it was 6.25% (active). The growth in the test with CAKI-1 renal was 87.9%; with A498 renal, 113%; with CCRF-CEM leukemia, 5.93% (active); in the test with MOLT-4 leukemia, -11.9% (active).

For `CS(=O)(=O)Nc1cc(-c2ccc3ncnc(Nc4ccc5c(cnn5Cc5ccccn5)c4)c3c2)cnc1Cl`, the growth in the test on SK-MEL-2 melanoma was 61.8%; in the test with EKVX NSCLC it was 80.8%; in the test on SN12C renal, 72.5%; in the test with UO-31 renal, 64.8%; in the test on TK-10 renal it was 65.5%; in the test with ACHN renal, 88%. For the same compound, the growth in the test with CAKI-1 renal is 65.4%; in the test on A498 renal it was 20.4%; in the test on CCRF-CEM leukemia, 60%; in the test with MOLT-4 leukemia, 78.7%.

Turning to `O=C(CI)NC1Oc2ccccc2-c2oc(=O)c(-c3ccccc3)cc21` (stereo not given), the growth is -16.4% (active) with SK-MEL-2 melanoma; 70.4% in the test with EKVX NSCLC; -71.2% (active) in the test on SN12C renal; -94.7% (active) in the test on UO-31 renal; -73.5% (active) in the test on TK-10 renal; -91.3% (active) in the test on ACHN renal. The growth is -100% (active) in the test with CAKI-1 renal, 82.1% with A498 renal, -23.4% (active) in the test with CCRF-CEM leukemia and -25.8% (active) with MOLT-4 leukemia.

Regarding `CN(C)c1ccc(Nc2cc(-c3cccc(OC(F)(F)F)c3)nc3ccc(N4CCCC4)cc23)cc1`, the growth is 106% with SK-MEL-2 melanoma; 89.3% with EKVX NSCLC; 40.3% in the test with SN12C renal; 74% in the test on UO-31 renal; 95.4% in the test on TK-10 renal; 97.6% in the test with ACHN renal. Besides, the growth in the test with CAKI-1 renal is 89.6%; in the test on A498 renal, 98.3%; in the test on CCRF-CEM leukemia it was 3.82% (active); in the test with MOLT-4 leukemia, 2.94% (active).

With `Cc1ccc2c(n1)C(=O)c1[nH]c3ccccc3c1C2=O`, the growth with SK-MEL-2 melanoma is 64.2%; with EKVX NSCLC, 43.7%; in the test on SN12C renal, 36.5%; in the test with UO-31 renal, 50.5%; in the test on TK-10 renal, 115%; with ACHN renal, 49.2%. Also, the growth in the test with CAKI-1 renal was 56.4%; with A498 renal, 69.2%; in the test with CCRF-CEM leukemia, 55.9%; in the test with MOLT-4 leukemia it was 35.1%.

With `CC(C)(C)c1cc(-c2nc3ccc(N4CCN(S(C)(=O)=O)CC4)cc3[nH]2)cc(C(C)(C)C)c1O`, the growth in the test with SK-MEL-2 melanoma is 94%; with EKVX NSCLC, 101%; in the test with SN12C renal, 97.7%; with UO-31 renal, 97%; in the test with TK-10 renal, 90.4%; with ACHN renal it was 72.4%. Further, the growth was 75.5% with CAKI-1 renal, 99.4% in the test on A498 renal, 84.5% in the test on CCRF-CEM leukemia and 64.6% in the test with MOLT-4 leukemia.

Consider `COc1ccc2c(c1)[n+]([O-])c(C(=O)/C=C/C=C(\Cl)c1cc(OC)c(OC)c(OC)c1)c(C)[n+]2[O-]`, for which the growth was 47.2% in the test with SK-MEL-2 melanoma; 85.6% in the test on EKVX NSCLC; 78.1% with SN12C renal; 107% with UO-31 renal; 89.2% with TK-10 renal; 44.7% in the test with ACHN renal. Further, the growth with CAKI-1 renal was 79.1%; in the test with A498 renal, 96.6%; with CCRF-CEM leukemia, 99.8%; with MOLT-4 leukemia, 96.1%.

For the compound `O=C(Cn1cc(CN2C(=O)c3ccccc3S2(=O)=O)nn1)Nc1nc2ccccc2s1`, the growth is 95.3% in the test with SK-MEL-2 melanoma; 105% with EKVX NSCLC; 105% in the test on SN12C renal; 69.1% in the test on UO-31 renal; 97.5% with TK-10 renal; 90.5% in the test with ACHN renal. The growth is 89.6% with CAKI-1 renal, 108% with A498 renal, 113% in the test with CCRF-CEM leukemia and 115% in the test on MOLT-4 leukemia.

`CCC(C)N(c1ccc(Cl)cc1)c1nc(-c2ccc(Br)cc2)cs1` (stereo not given): the growth in the test on SK-MEL-2 melanoma is 105%; in the test on EKVX NSCLC, 80.2%; with SN12C renal, 99.2%; with UO-31 renal, 81.3%; in the test on TK-10 renal, 131%; in the test on ACHN renal, 96.4%. Moreover, the growth was 70.9% with CAKI-1 renal, 94.7% in the test with A498 renal, 81.7% with CCRF-CEM leukemia and 82.7% in the test on MOLT-4 leukemia.
